Assay outcomes from PubChem BioAssay.
An excerpt weighted towards active compounds, which were near 4.1% of everything screened.
F508del corr: CFTR F508del correction in bronchial cells | CFBE cells, YFP halide quenching; stimulated with forskolin plus potentiator P3; % fluorescence drop versus neutral controls | activity (quench increase), % at 7.58 µM | 350,000 compounds, 0.36% hits;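 active = mean added fluorescence quench of at least 8% versus neutral control, with both replicates also reaching 8%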;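 note: cells transiently co-express mutant CFTR-F508del with the halide-sensitive YFP; corrector assay measuring rescue of mutant channel to the surface after 24 h compound exposure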
PglD DTNB: PglD (C. jejuni) enzyme inhibition; purified PglD enzyme, DTNB colorimetric CoA detection; inhibition, % at 12.5 µM; 360,000 compounds, 0.098% hits; in the data active = inhibition above about 16%, passing the limit was not always enough
Env fusion inh: inhibitors of HIV Env-mediated cell fusion; HeLa-JRFL Env/CEM21 cell fusion, luciferase; inhibition, % at 12.3 µM; 360,000 compounds, 1.1% hits;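 active = mean replicate inhibition score of at least 50 and every replicate individually at or above 50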;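 note: 0% = plate neutral controls and 100% = maraviroc near 300 nM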
Casp6 inh: caspase-6 (human) enzyme inhibition. AID 686996. 350,000 compounds, 0.53% hits. P55212. purified caspase-6, Z-VEID-R110 cleavage fluorescence. inhibition, % at 12.5 µM;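 active = mean inhibition across replicates at least about 35%, with every replicate also reaching that limit, limit read from the data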;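 note: 0% = median of neutral control wells and 100% = no fluorescence left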
Target sequence (P55212 24-179 limits assumed): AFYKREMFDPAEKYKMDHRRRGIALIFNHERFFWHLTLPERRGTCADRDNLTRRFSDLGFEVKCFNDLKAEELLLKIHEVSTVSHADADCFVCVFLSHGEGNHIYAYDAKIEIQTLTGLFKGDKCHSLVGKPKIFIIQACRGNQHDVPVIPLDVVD
Target sequence (P55212 194-293 limits assumed): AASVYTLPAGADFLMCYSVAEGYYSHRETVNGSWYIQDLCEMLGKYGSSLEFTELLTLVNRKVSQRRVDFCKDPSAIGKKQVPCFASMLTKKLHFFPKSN
NSD2 inh: inhibitors of human histone methyltransferase NSD2 | AID 743445 | inhibition, % at 12.5 µM | NSD2 peptide methylation, AlphaScreen, 120 min | O96028 | 310,000 compounds, 0.54% hits; in the data active = inhibition above about 50%
ALR inh: human ALR oxidase inhibition via reduced H2O2. 290,000 compounds, 3.8% hits. P55789. purified ALR, DTT oxidation, H2O2 HRP-luminol luminescence. inhibition, % (no concentration beside the values);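 active = mean replicate inhibition above about 79%, with every replicate also reaching it, limit read from the data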
Target sequence (P55789 whole entry, looked up): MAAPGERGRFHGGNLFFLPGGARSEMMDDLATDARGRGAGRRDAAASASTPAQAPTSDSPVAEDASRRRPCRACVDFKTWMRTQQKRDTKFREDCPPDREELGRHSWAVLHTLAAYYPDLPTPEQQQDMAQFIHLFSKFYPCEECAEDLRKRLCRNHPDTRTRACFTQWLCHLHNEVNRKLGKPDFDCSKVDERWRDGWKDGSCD
* marks the source's active call; other numbers are inactive results; i = inactive; . = no result shown; [ ] = another dose, or the depositor's remark.

SMILES | F508del corr | PglD DTNB | Env fusion inh | Casp6 inh | NSD2 inh | ALR inh
CNC(=O)C[C@@H]1CC[C@H]2[C@H](COc3ccc(NC(=O)Cc4cccs4)cc3C(=O)N2C)O1 | 2 | 5 | -8[16.7 µM] | . | . | .
COc1ccc(C(=O)N/N=C/c2ccc(OC)c(CSc3ccccn3)c2)cc1 | 1 | . | 9 | -1 | 0 | 99*
CCCNC(=O)C[C@@H]1C[C@@H]2c3cc(NC(=O)Cc4ccncc4)ccc3O[C@@H]2[C@@H](CO)O1 | -2 | -13 | 93*[16.7 µM] | . | . | .
C[C@@H]1CN([C@H](C)CO)S(=O)(=O)c2ccc(C#CC3CCCC3)cc2O[C@H]1CN(C)C(=O)C1CC1 | 1 | 4 | 29[16.7 µM] | 0 | . | .
C[C@H](CO)N1C[C@H](C)[C@H](CN(C)C(=O)Nc2ccc(F)cc2)Oc2ccc(NC(=O)C3CCCCC3)cc2CC1=O | 2 | -1 | -7[16.7 µM] | -1 | . | .
COc1ccc(CC(=O)OCC(=O)c2ccc[nH]2)cc1 | 0 | 2 | 1 | 1 | 1 | -2
Cc1ccsc1/C=N/Nc1cccc(C(=O)O)c1 | -2 | . | 68* | 7 | 3 | 60
Cc1ccccc1-c1ccc([C@H]2[C@H]3CN(S(=O)(=O)c4cn(C)cn4)CCCCN3[C@H]2CO)cc1 | -2 | 1 | . | 1 | . | .
Cc1sc(NC(=O)c2ccco2)c(CN2CCN(c3ccccc3)CC2)c1C | . | -3 | 63* | . | -3 | 2
COc1ccc(NC(=O)CCCCC(=O)Nc2ccc(OC)cc2OC)c(OC)c1 | 0 | -12 | -6 | 4 | . | -13
Cc1ccc(S(=O)(=O)N2CCC(C(=O)NCCCN3CCOCC3)CC2)cc1C | 1 | -3 | -320 | 60* | -1 | 2
O=C(CSc1n[nH]c(-c2ccco2)n1)Nc1sc2c(c1C(=O)Nc1ccccc1)CCCC2 | . | -2 | 15 | . | 6 | 98*
CCCC(c1nnnn1CC1CCCO1)N1CCN(c2ccccc2)CC1 (configuration not stated) | -5 | . | 5 | -1 | -1 | 98*
O=C(CCN1C(=O)COc2ccccc21)NCc1cccs1 | . | -4 | . | . | -3 | 5
Cc1cccc(-c2nc(CS(=O)CC(=O)N3CC(C)CC(C)C3)c(C)o2)c1 (configuration not stated) | 2 | . | 1 | 0 | 8 | 96*
OC[C@H]1[C@@H](c2ccc(C#CC3CC3)cc2)[C@@H]2CN(CCC(F)(F)F)CCCCN12 | 1 | 0 | . | . | . | .
COc1ccccc1NS(=O)(=O)c1cccc(NC(=O)Nc2cccc(Cl)c2)c1 | . | . | 45* | . | 5 | -3
Cc1cc(O)ccc1Nc1nc(-c2sc(N)nc2C)cs1 | . | 8 | -21 | . | 0 | 85*
O=[N+]([O-])c1ccccc1/C=C/c1ccncc1 | 2 | 3 | -38[16.7 µM] | 7 | . | .
O=S(=O)(NCC(c1ccco1)N1CCN(c2ccccc2F)CC1)c1ccccc1 (configuration not stated) | . | . | -19 | . | -2 | 1
N#CCCn1cc(C(CC(=O)c2ccc(Br)cc2)C(=O)O)c2ccccc21 (configuration not stated) | . | 7 | . | . | . | 91*
CCOc1ccc(C2Nc3ccccc3NC3=C2C(=O)CC(C)(C)C3)cc1OC (configuration not stated) | -3 | -4 | -2 | 5 | -5 | 98*
COC(=O)c1ccc(C(=O)OC)c(NC(=O)CN(c2ccc3c(c2)OCO3)S(C)(=O)=O)c1 | 1 | 3 | . | 42* | 1 | -6
CCN1C(=O)/C(=C2/C=Cc3ccccc3N2CC)SC1=S | -2 | 0 | 4 | 1 | . | 99*
Cc1[nH]n(-c2ccccc2)c(=O)c1C=Nc1cccc2cccnc12 | . | . | 57* | . | 3 | -13
SMILES | F508del corr | PglD DTNB | Env fusion inh | Casp6 inh | NSD2 inh | ALR inh
CN1CCN(C(=O)C[C@@H]2CC[C@H]3[C@@H](COC[C@@H](O)CN3S(=O)(=O)c3cccc(Cl)c3)O2)CC1 | -2 | -4 | . | -1 | . | .
c1ccc(-n2cnc3cc(NCc4cccs4)ccc32)cc1 | . | 9 | i | . | 0 | 97*
Nc1ccc(O)cc1C(=O)OCC(=O)c1ccc(C2CCCCC2)cc1 | . | . | 84* | . | 17 | 4
CNC(=O)C[C@H]1CC[C@@H]2[C@H](COc3ccc(NC(=O)c4cccc(F)c4)cc3C(=O)N2C)O1 | -1 | 6 | -2[16.7 µM] | -1 | . | .
Cc1cccc(S(=O)(=O)N2C[C@H]3[C@@H](c4ccccc42)[C@H](CO)N3CC2CCOCC2)c1 | -1 | -1 | . | -3 | . | .
C[C@@H]1CN([C@@H](C)CO)C(=O)c2cc(NC(=O)Nc3ccc4c(c3)OCO4)ccc2O[C@H]1CN(C)Cc1ccc(Cl)c(Cl)c1 | 2 | -3 | . | -1 | . | .
COc1cccc(/C=N/Nc2ncnc(N)c2[N+](=O)[O-])c1OC | . | 0 | . | . | . | -27
O=c1c2cc(N3CCOCC3)ccc2[nH]c(=S)n1CCCN1CCCC1 | . | -3 | -83 | . | 12 | -19
CCN(C(=O)CN1CCCCC1)c1c(N)n(Cc2ccccc2)c(=O)[nH]c1=O | 1 | 1 | . | 1 | -3 | 1
COc1ccc(-n2c(C)cc(C(=O)CCl)c2C)cc1 | -4 | 5 | -132 | 3 | 12 | 38
O=C(Nc1ccc(C(F)(F)F)cc1)N[C@H]1CC[C@@H](CCn2cc(C3(O)CCCC3)nn2)O[C@@H]1CO | 2 | -2 | 5[16.7 µM] | 1 | . | .
COc1ccc2c3c(n(C)c2c1)[C@@H](CO)N(CC1CCOCC1)CC31CN(CC2CCOCC2)C1 | -2 | . | . | . | . | .
COc1cccc(NC(=O)NNC(=O)CCc2ccc(O)c(O)c2)c1 | -1 | -7 | 7 | 4 | 3 | 99*
Cc1nc2ccccc2n1CCc1nc2c3ccccc3nc(=S)n2[nH]1 | . | 4 | -118 | . | -1 | 92*
CCN1CCN(c2nc(-c3ccccn3)nc3ccccc23)CC1 | . | -4 | -16 | . | 30 | -17
CC(=O)N1CCN=C1SCc1ccc(C)cc1 | 3 | -3 | 27 | 0 | . | 95*
CN(C)S(=O)(=O)c1ccc(C(=O)OCC(=O)NCc2ccccc2)cc1 | -2 | . | 21 | -1 | -1 | -21
CCc1c(C)sc(NC(=O)c2cc(C)no2)c1C#N | -3 | 0 | 0 | 0 | . | 93*
Cc1noc(C)c1NC(=O)Nc1ccc2c(c1)CC(=O)N([C@@H](C)CO)C[C@@H](C)[C@H](CN(C)S(=O)(=O)c1ccc(F)cc1)O2 | -2 | -3 | -11[16.7 µM] | 1 | . | .
Cc1cc2ncn(C(=O)c3ccc(F)cc3)c2cc1C | 1 | 2 | -5 | 0 | -3 | 98*
CC(C)NC(=O)N(C)C[C@@H]1Oc2c(NC(=O)Nc3ccc4c(c3)OCO4)cccc2C(=O)N([C@@H](C)CO)C[C@@H]1C | 0 | 2 | -2[16.7 µM] | . | . | .
Cc1[nH]c2ccccc2c1SCCNC(=O)c1ccc(Br)o1 | 1 | . | . | 6 | . | 78*
